# From PubChem BioAssay
# Activity calls are given as the source filed them.
# Experiments:
# Albumin (Bos taurus) = Albumin (Bos taurus) (UniProt P02769); assay: compounds binding labelled BSA control protein – biochemical, small-molecule microarray, Alexa647 label, 635/667 nm fluorescence, artefact control for SMM control protein annotation, profiling panel (AID 1118); conditions: BSA-A647 binding, fluorescence 635 nm, higher = more signal;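 note: score merges 667 nm emission intensity and signal-to-noise per printed compound spot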
# Albumin (Bos taurus), sequence (P02769 whole entry, looked up): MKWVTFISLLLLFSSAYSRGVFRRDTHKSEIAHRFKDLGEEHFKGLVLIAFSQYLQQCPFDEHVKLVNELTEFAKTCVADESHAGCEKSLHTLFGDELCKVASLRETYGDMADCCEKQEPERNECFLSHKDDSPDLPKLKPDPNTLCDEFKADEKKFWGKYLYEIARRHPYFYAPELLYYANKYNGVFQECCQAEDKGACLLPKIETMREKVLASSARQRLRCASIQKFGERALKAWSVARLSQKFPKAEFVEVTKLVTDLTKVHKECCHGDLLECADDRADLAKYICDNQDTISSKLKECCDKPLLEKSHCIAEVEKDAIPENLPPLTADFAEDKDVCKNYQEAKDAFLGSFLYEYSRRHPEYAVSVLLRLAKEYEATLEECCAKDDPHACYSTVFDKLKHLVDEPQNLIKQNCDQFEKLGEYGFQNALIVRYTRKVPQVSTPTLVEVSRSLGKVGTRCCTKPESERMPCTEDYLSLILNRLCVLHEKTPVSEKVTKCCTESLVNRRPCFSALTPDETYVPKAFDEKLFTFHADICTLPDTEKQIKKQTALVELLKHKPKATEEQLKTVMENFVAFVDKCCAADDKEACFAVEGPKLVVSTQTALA
# [1] = probe aXIP binding to arrayed compounds – biochemical, NeuroSMM set, 635/667 nm fluorescence, primary screen (AID 1119); conditions: small-molecule microarray, higher = more signal, called active from +8 up or from −8 down;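 note: probe is the protein aXip251-270 applied at 1 µg/mL to compound-printed slides; binding of probe to printed compounds measured as 667 nm fluorescence plus signal to noise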
# [2] = probe aNOTCH3 binding on compound microarray – biochemical, small-molecule microarray, 635/667 nm fluorescence, primary screen (AID 1120); conditions: higher = more signal;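 note: probe is a biotin-tagged antibody raised against NOTCH3 rather than NOTCH3 protein; score merges spot fluorescence near 667 nm with spot signal to noise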
# [3] = probe aNOTCH2 binding on compound microarray – biochemical, small-molecule microarray, 635/667 nm fluorescence, primary screen (AID 1121); conditions: higher = more signal;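 note: score merges feature fluorescence read at 667 nm with its signal to noise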
# [4] = molecular target: Carbonic anhydrase 2 (Homo sapiens) (UniProt P00918); assay: compounds binding carbonic anhydrase 2 – biochemical, small-molecule microarray, Alexa647-labelled CAII, profiling panel (AID 1122); conditions: CAII-A647 binding fluorescence, higher = more signal
# [5] = COS7 lysate on small-molecule microarray, probe aHis, 635 nm (AID 1123); conditions: COS7 cell lysate, fluorescence, higher = more signal;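 note: z-score combines 667nm fluorescence intensity with signal-to-noise per printed compound spot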
# [6] = probe aLAP1 signal on lysate-treated microarray – cell lysate, small-molecule microarray, COS7 lysate, primary screen (AID 1124); conditions: probe aLAP1, fluorescence, higher = more signal;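 note: lysate comes from COS7 cells expressing LAP1 and is applied at 0.3 µg/mL; score merges spot fluorescence near 667 nm with signal-to-noise over triplicate slides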
# Sam68 (KHDRBS1) = assay: compounds binding KHDRBS1 protein – biochemical, small-molecule microarray, 635 nm fluorescence, primary screen (AID 1125); conditions: higher = more signal;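 note: score merges 667 nm channel intensity with signal to noise over triplicate slides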
# [7] = system: Chordin-like protein 2 (CHRDL2); assay: compounds binding chordin-like 2 – biochemical, small-molecule microarray, 635 nm fluorescence, primary screen (AID 1126); conditions: fluorescence 635 nm, higher = more signal;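 note: printed compound slides probed with Chrdl2 protein at 4 µg/mL for 1 h at 4 C; score merges 667 nm emission intensity with signal to noise over three replicate slides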
# [8] = molecular target: Concanavalin-A (Canavalia ensiformis) (UniProt P02866); assay: compounds binding concanavalin A lectin – biochemical, small-molecule microarray, Alexa647 label, 635 nm, artefact control for SMM control protein annotation, primary screen (AID 1127); conditions: ConA-A647 binding fluorescence, higher = more signal;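 note: z combines 667 nm emission intensity with signal-to-noise across three replicate slides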
# Concanavalin-A (Canavalia ensiformis), sequence (P02866 whole entry, looked up): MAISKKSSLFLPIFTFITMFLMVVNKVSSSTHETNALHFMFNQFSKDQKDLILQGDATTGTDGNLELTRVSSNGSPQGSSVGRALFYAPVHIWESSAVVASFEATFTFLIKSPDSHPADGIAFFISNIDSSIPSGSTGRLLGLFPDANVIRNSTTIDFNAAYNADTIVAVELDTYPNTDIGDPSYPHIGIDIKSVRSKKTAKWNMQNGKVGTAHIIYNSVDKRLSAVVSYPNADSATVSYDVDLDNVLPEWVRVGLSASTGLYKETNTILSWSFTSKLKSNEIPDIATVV
# [9] = compounds binding Alexa647 anti-His antibody – biochemical, small-molecule microarray, 635 nm fluorescence, artefact control for SMM control protein annotation, primary screen (AID 1128); conditions: higher = more signal;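 note: score merges feature fluorescence with signal-to-noise for each printed compound spot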
# [10] = system: Human papillomavirus type 1a E7 protein (residues 1-88); assay: HPV1a E7 small-molecule binders, primary screen, biochemical, small-molecule microarray, residues 1-88, 635 nm (AID 1129); conditions: small-molecule microarray binding, fluorescence 635 nm; higher = more signal
# [11] = molecular target: Focal adhesion kinase 1 (Homo sapiens) (UniProt Q05397); assay: PTK2 protein binding on printed compound slides – biochemical, small-molecule microarray, 635/667 nm fluorescence, BSA, DTT, primary screen (AID 1130); conditions: 635 nm fluorescence, higher = more signal;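 note: composite of spot emission at 667 nm and signal to noise over triplicate slides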
# Focal adhesion kinase 1 (Homo sapiens), sequence (Q05397 whole entry, looked up): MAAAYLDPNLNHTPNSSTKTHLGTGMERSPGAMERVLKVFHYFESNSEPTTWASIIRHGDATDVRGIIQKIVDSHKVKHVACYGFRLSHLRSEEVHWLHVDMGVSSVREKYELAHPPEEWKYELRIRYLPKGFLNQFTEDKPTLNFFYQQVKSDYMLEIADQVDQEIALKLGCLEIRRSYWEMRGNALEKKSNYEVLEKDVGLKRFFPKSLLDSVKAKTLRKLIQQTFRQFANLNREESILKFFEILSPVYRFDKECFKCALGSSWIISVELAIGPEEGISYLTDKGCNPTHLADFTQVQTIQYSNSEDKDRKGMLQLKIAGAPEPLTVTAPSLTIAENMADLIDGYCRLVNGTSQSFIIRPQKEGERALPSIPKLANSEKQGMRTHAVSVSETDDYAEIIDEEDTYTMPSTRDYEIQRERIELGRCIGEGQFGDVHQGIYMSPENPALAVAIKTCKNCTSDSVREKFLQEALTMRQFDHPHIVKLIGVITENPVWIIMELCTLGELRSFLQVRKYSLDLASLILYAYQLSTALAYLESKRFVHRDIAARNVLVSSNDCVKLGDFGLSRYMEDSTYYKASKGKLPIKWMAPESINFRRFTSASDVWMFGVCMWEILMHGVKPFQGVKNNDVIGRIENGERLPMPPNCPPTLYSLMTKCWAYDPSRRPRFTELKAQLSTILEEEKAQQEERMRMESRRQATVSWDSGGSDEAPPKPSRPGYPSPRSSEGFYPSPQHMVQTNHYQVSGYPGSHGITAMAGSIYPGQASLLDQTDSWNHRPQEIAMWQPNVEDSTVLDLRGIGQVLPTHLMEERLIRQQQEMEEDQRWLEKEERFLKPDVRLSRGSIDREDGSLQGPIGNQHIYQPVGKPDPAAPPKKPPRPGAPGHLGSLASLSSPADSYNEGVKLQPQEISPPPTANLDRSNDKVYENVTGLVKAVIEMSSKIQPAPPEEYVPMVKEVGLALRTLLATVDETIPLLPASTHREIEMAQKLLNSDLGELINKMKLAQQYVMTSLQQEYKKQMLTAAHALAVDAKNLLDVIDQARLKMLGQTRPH
# [12] = system: Fibrinogen (Alexa647-labelled); assay: Alexa647-fibrinogen binding to printed small molecules – biochemical, small-molecule microarray, 635/667 nm fluorescence, artefact control for SMM control-protein annotation, profiling panel (AID 1131); conditions: fibrinogen-A647 binding fluorescence, higher = more signal;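 note: z-score merges 667 nm fluorescence with per-spot signal-to-noise over triplicate slides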
# [13] = molecular target: Follistatin (Homo sapiens) (UniProt P19883); assay: FST protein binding to printed compounds – biochemical, small-molecule microarray, 635/667 nm fluorescence, primary screen (AID 1132); conditions: 635 nm fluorescence, higher = more signal
# Follistatin (Homo sapiens), sequence (P19883 whole entry, looked up): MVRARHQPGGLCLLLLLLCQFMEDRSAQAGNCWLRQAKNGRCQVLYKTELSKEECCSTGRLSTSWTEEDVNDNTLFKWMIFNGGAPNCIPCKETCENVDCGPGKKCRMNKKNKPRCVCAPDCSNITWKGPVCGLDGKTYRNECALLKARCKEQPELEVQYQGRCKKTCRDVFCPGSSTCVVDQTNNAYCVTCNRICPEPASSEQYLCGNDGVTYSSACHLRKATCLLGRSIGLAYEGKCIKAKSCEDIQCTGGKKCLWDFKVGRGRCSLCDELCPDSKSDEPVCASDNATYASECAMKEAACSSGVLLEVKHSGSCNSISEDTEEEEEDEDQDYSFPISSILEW
# [14] = molecular target: Fibroblast growth factor 2 (Homo sapiens) (UniProt P09038); assay: basic fibroblast growth factor binding to printed compounds – biochemical, small-molecule microarray, 635/667 nm fluorescence, primary screen (AID 1133); conditions: FGF2, fluorescence 635/667, higher = more signal
# Fibroblast growth factor 2 (Homo sapiens), sequence (P09038 whole entry, looked up): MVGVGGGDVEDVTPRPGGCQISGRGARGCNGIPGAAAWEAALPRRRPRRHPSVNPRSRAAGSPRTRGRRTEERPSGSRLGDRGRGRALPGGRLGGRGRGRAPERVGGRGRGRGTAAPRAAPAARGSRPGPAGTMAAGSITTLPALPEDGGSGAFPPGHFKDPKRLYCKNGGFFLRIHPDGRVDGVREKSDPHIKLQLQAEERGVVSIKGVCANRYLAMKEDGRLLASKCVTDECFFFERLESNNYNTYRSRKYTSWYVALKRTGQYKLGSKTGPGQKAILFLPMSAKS
# [15] = JC-1 mitochondrial potential readout, lung cancer cells – cell-based, A549, JC-1 fluorescence, basal, 24 h, 100 nL, profiling panel (AID 1138); conditions: higher = more signal;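 note: A549 lung adenocarcinoma cells under basal conditions with no added stimulus; test concentration not given here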
# Lefty1 = Lefty1 protein binding to printed compounds – biochemical, small-molecule microarray, 635/667 nm fluorescence, primary screen (AID 1139); conditions: fluorescence 635/667, higher = more signal
# [16] = system: wheat germ agglutinin (Triticum aestivum), Alexa647-labelled; assay: Alexa647-WGA lectin binding to printed small molecules – biochemical, small-molecule microarray, 635/667 nm fluorescence, artefact control for SMM control-protein annotation, profiling panel (AID 1140); conditions: WGA-A647 binding, 635 nm fluorescence, higher = more signal;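 note: score merges 667 nm feature emission with signal to noise over triplicate slides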
# [17] = molecular target: Luciferin 4-monooxygenase (Photinus pyralis) (UniProt P08659); assay: inhibition of purified Photinus pyralis luciferase – biochemical, luminescence, purified enzyme, 2006 set, primary screen (AID 1141); conditions: purified firefly luciferase, SteadyGlo luminescence, 30 min; higher = more signal, called active from +8 up or from −8 down;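 note: cell-free assay with purified firefly luciferase at 100 ng per well in PBS; test concentration not given here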
# Luciferin 4-monooxygenase (Photinus pyralis), sequence (P08659 whole entry, looked up): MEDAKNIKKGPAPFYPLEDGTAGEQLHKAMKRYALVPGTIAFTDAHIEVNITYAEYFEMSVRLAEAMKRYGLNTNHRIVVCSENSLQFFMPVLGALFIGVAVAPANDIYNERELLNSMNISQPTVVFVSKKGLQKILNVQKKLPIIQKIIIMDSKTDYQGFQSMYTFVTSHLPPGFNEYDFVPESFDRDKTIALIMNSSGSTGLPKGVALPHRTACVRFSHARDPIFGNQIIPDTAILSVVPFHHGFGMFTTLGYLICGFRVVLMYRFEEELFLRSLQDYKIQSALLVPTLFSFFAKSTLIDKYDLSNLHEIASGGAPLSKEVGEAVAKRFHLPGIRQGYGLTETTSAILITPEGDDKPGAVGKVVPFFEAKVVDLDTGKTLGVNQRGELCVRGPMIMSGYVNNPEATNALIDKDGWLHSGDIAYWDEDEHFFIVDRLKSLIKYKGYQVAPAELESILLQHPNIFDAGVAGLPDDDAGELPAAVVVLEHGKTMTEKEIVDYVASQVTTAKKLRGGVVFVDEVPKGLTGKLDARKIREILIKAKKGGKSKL
SMILES,composite z-score (Albumin (Bos taurus)),composite Z-score [1],composite z-score [2],composite z-score [3],composite z-score [4],composite z-score [5],composite z-score [6],composite z-score (Sam68 (KHDRBS1)),composite z-score [7],composite z-score [8],composite z-score [9],composite z-score [10],composite z-score [11],composite z-score [12],composite z-score [13],composite z-score [14],z-score [15],composite z-score (Lefty1),composite z-score [16],z-score [17]
O=C1C2C=CC(C(O)c3ccc(F)cc3)N(Nc3ccc([N+](=O)[O-])cc3)C2C(=O)N1c1ccccc1 (stereo not given),0.877,0.227 (inactive),0.0749,-0.0852,0.795,2.76,0.569,1.31,0.0095,1.15,1.76,0.705,0.789,1.02,0.282,-0.0449,-0.433,0.16,1.09,1.43 (inactive)
CO[C@H]1O[C@H](CO)[C@@H](OC(=O)Nc2ccccc2-c2ccccc2)[C@H](OC(=O)Nc2ccccc2-c2ccccc2)[C@@H]1OC(=O)Nc1ccccc1-c1ccccc1,0.926,0.523 (inactive),0.0904,-0.0513,0.374,2.18,0.75,1.29,0.332,1.17,0.747,1.23,0.993,0.906,1.2,0.814,-0.00054,0.55,0.827,-0.858 (inactive)
C=C(C)[C@@H]1CC=C(C(O)C2C=CC3C(=O)NC(=O)C3N2Nc2ccc(Cl)cc2Cl)CC1 (stereo not given in full),1,0.114 (inactive),0.0221,0.0032,0.708,2,0.708,1.31,0.41,1.11,1.83,1.2,1.33,1,1.14,-0.853,-1.25,-0.336,1.34,0.022 (inactive)
CCOC(=O)C1=CC[C@@H](c2ccccc2)N(S(=O)(=O)c2ccc(C)cc2)[C@H]1c1ccc(CC)cc1,0.847,-0.579 (inactive),0.0749,-0.0371,0.571,1.52,0.662,1.1,-0.0671,1.11,1.09,1.18,0.761,0.966,0.352,0.286,2.58,0.245,0.758,1.46 (inactive)
O=C1O[C@@H](c2ccccc2)[C@@H](c2ccccc2)N2[C@@H](c3ccccc3OCCO)[C@]3(C(=O)Nc4ccc(C#CC5(O)CCCCCC5)cc43)[C@@H](C(=O)N3CCN(c4ncccn4)CC3)[C@H]12,0.287,0.276 (inactive),-0.0416,-0.131,0.398,1.47,0.795,1.21,0.183,1.02,1.25,1.2,0.564,0.885,1.03,1.15,-0.758,0.62,0.742,-1.39 (inactive)
NCCCCCNC(=O)[C@H]1C[C@H]2C(=O)N[C@@H](Cc3ccccc3)C(=O)N2[C@H]1c1cccc(OCCO)c1,0.862,1.11 (inactive),0.144,0.0409,0.438,0.24,1.07,0.474,0.723,0.883,0.614,0.624,0.163,0.962,1.07,0.159,1.07,0.0778,0.782,-1.4 (inactive)
Cc1ccc(S[C@]2(C(=O)O)CC(=O)N(Cc3ccccc3C(F)(F)F)[C@@H]2c2ccc(CO)cc2I)cc1,0.426,0.286 (inactive),-0.0716,0.0477,0.502,1.74,1.51,0.406,-0.673,-0.0929,0.275,0.0179,-0.0066,0.0184,0.0699,0.511,0.348,-0.781,0.75,-0.499 (inactive)
CC(=O)n1cc(C(O)C2C=CC3C(=O)NC(=O)C3N2Nc2ccccn2)c2ccccc21 (stereo not given),0.281,-0.0662 (inactive),-0.116,-0.176,0.817,0.688,0.248,0.0906,0.549,0.551,0.426,0.355,1.74,0.0552,0.242,-0.219,0.471,-0.0259,0.0414,-1.35 (inactive)
CCCCC(=C=CC[C@@H](O)c1ccc(CO)o1)CCO,-0.276,-0.35 (inactive),0.0261,-0.044,0.595,-0.0845,0.24,1.17,0.29,0.119,1.05,0.0355,-0.347,-0.313,1.14,1.13,0.622,1.08,0.55,-2.51 (inactive)
Cc1ccc([C@H]2C(C(=O)O)=CCN2S(=O)(=O)c2ccc(C)cc2)cc1,0.899,-0.168 (inactive),-0.0299,-0.109,0.825,1.21,0.584,0.539,-0.518,1.02,0.388,0.64,1.36,-0.169,0.585,-0.6,-0.575,0.0829,0.572,0.838 (inactive)
CCCC(=O)N(CCc1c[nH]c2ccccc12)[C@@H]1CC(C(=O)NCCO)=C[C@H](Oc2c(I)cc(CO)cc2OC)[C@H]1O,0.0754,-0.471 (inactive),-0.0962,-0.085,0.723,0.532,-0.107,0.195,0.144,0.314,-0.156,-0.064,-0.185,-1.04,0.0919,0.289,1.13,0.0596,0.302,-0.437 (inactive)
